The supplement of paper PMC6555819

Columns and labels:
Experiment in all cases: PBM binding z-score (relative to random genomic background probes); higher = stronger binding; sequences stand for … in GC…GCGATTGACAGCGTAGAATGAAGG
[1] = test system: FXR:RXRa (NR concentration 270 nM, RXRa partner concentration 90 nM)
Method in brief: (§1)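 Antibodies against each partner of ligand-free nuclear receptor dimers (one per run) detected binding on custom Agilent 4×180K protein-binding microarrays after 1 h incubation. The double-stranded probes had 34-nt variable regions carrying direct-repeat seeds, single-nucleotide variants, half-site ablations and random human genomic background sequences. Binding z-scores, from regression-normalized fluorescence, use the random background probes as reference.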

[2] = test system: LXRa:RXRa (NR concentration 270 nM, RXRa partner concentration 90 nM)
Method in brief: as §1

[3] = test system: LXRa homodimer (NR concentration 270 nM)
Method in brief: as §1

[4] = test system: LXRb:RXRa (NR concentration 270 nM, RXRa partner concentration 90 nM)
Method in brief: as §1

[5] = test system: LXRb homodimer (NR concentration 270 nM)
Method in brief: as §1

[6] = test system: PPARa:RXRa (NR concentration 270 nM, RXRa partner concentration 90 nM)
Method in brief: as §1

[7] = test system: PPARg:RXRa (NR concentration 180 nM, RXRa partner concentration 90 nM)
Method in brief: as §1

[8] = test system: PPARg:RXRa 270nM:90nM, anti-RXR (NR concentration 270 nM, RXRa partner concentration 90 nM)
Method in brief: as §1

[9] = test system: PPARg:RXRa 30nM:10nM, anti-RXR (NR concentration 30 nM, RXRa partner concentration 10 nM)
Method in brief: as §1

[10] = test system: PPARg:RXRa 90nM:30nM, anti-RXR (NR concentration 90 nM, RXRa partner concentration 30 nM)
Method in brief: as §1

[11] = test system: PPARg:RXRa DBDmut IVT, anti-RXR (DBD mutation: RXRa K156A/R161A, NR concentration 270 nM, RXRa partner concentration 90 nM)
Method in brief: as §1

[12] = test system: PPARg:RXRa IVT, anti-PPARg (NR concentration 270 nM, RXRa partner concentration 90 nM)
Method in brief: as §1

[13] = test system: PPARg DBDmut:RXRa IVT, anti-PPARg (DBD mutation: PPARg1 K132A/R137A, NR concentration 270 nM, RXRa partner concentration 90 nM)
Method in brief: as §1

[14] = test system: PPARg DBDmut IVT, anti-PPARg (DBD mutation: PPARg1 K132A/R137A, NR concentration 270 nM)
Method in brief: as §1

[15] = test system: PPARg homodimer (NR concentration 180 nM)
Method in brief: as §1

[16] = test system: PXR:RXRa (NR concentration 270 nM, RXRa partner concentration 90 nM)
Method in brief: as §1

[17] = test system: PXR homodimer (NR concentration 270 nM)
Method in brief: as §1

[18] = test system: RARa:RXR (NR concentration 270 nM, RXRa partner concentration 90 nM)
Method in brief: as §1

[19] = test system: RARa homodimer (NR concentration 270 nM)
Method in brief: as §1

[20] = test system: RARb:RXRa (NR concentration 270 nM, RXRa partner concentration 90 nM)
Method in brief: as §1

| Sequence | PBM binding z-score [1] | PBM binding z-score [2] | PBM binding z-score [3] | PBM binding z-score [4] | PBM binding z-score [5] | PBM binding z-score [6] | PBM binding z-score [7] | PBM binding z-score [8] | PBM binding z-score [9] | PBM binding z-score [10] | PBM binding z-score [11] | PBM binding z-score [12] | PBM binding z-score [13] | PBM binding z-score [14] | PBM binding z-score [15] | PBM binding z-score [16] | PBM binding z-score [17] | PBM binding z-score [18] | PBM binding z-score [19] | PBM binding z-score [20] |
| --- | --- | --- | --- | --- | --- | --- | --- | --- | --- | --- | --- | --- | --- | --- | --- | --- | --- | --- | --- | --- |
| ATCTCTAGGTAACAAGGTCAGTGAAAGAGAGGAC | 1.72 | 1.92 | 0.814 | 1.9 | 1.16 | 3.22 | 3.64 | 3.84 | 1.54 | 3 | 4.43 | 4.75 | 1.63 | 1.14 | 2.4 | 1.98 | 1.12 | 2.3 | 1.5 | 3.07 |
| ATCTAAAGGTCGAAGGTGAGTATACCCACCCGAA | 4.51 | 4.47 | 0.846 | 3.2 | 1.12 | 4.71 | 5.11 | 5.19 | 2.76 | 4.36 | 0.448 | 2.65 | 1.07 | 0.686 | 1.22 | 2.87 | 0.401 | 4.15 | 0.981 | 3.76 |
| CCTAGTTGGTCAAGGTCACACATGCTATAGGTAC | 3.87 | 3.69 | 2.25 | 3.88 | 0.901 | 4.01 | 3.24 | 3.69 | 1.38 | 2.96 | 2.61 | 3.82 | 1.11 | 1.14 | 3.65 | 4.24 | 2.57 | 4.11 | 2.64 | 4.14 |
| CAAACTAGGTCACAGAGGGCAAAGTCCGTGCGTA | 5.08 | 4.6 | 2.26 | 3.61 | 0.517 | 5.45 | 8.81 | 7.31 | 5.42 | 7.28 | 8.48 | 8.83 | 5.61 | 4.71 | 1.95 | 4.26 | 4.07 | 3.86 | 0.666 | 4.54 |
| CCTAGCAGGCGAGGGTCACTCAAGCATTTCGCTT | 1.72 | 1.44 | -0.428 | 1.56 | -1.08 | 2.63 | 0.461 | 1.58 | -0.298 | 1.34 | 0.277 | 0.13 | -1.61 | -1.34 | 0.73 | 1.63 | -0.241 | 2.62 | -0.425 | 2.29 |
| AGCGAAAGGTCGAAGGTGAGTATACCCACCCGAA | 4.1 | 3.39 | -0.15 | 2.68 | -0.267 | 4.61 | 4.72 | 5.09 | 2.12 | 4.25 | 0.0438 | 2.06 | 0.39 | -0.438 | 1.16 | 2.97 | -0.17 | 4.28 | 0.406 | 3.6 |
| CGTCCGAGGTCAATGCTAGGTCAGTGAAAGCATT | 7.31 | 5.94 | 2.78 | 5.22 | 1.08 | 5.78 | 5.25 | 5.35 | 1.89 | 4.18 | 3.56 | 4.42 | -0.103 | -0.0468 | 4.53 | 5.62 | 2.14 | 6.71 | 0.652 | 5.17 |
| TAGCCTAGGTCATGCGGGCCAGCATAGTGTCGGC | 3.77 | 3 | 0.115 | 1.37 | -0.19 | 3.4 | 2.11 | 2.55 | 0.274 | 1.49 | 1.81 | 2.94 | 0.0937 | -0.357 | 1.08 | 1.52 | -0.642 | 2.1 | -0.53 | 3.59 |
| TCTCGGATGACACGAAAGGTCAGAGCTCGACATC | 2.84 | 3.68 | 2.02 | 3.4 | 0.368 | 3.8 | 1.38 | 2.75 | 2.83 | 2.72 | 1.88 | 1.33 | 0.619 | 1.03 | 3.4 | 3.7 | 0.17 | 4.37 | 1.07 | 3.68 |
| TAGCCTAGGTCATTGGGCCAGTATAGTACGCATC | 4.22 | 3.49 | 0.558 | 2.36 | 0.375 | 3.82 | 3.56 | 3.65 | 0.801 | 2.75 | 2.86 | 3.89 | 0.41 | 0.0888 | 0.963 | 1.58 | -0.104 | 2.17 | -0.237 | 3.59 |
| TAGCCTAGGTCATTCAGGCGCCAGTATAGAAAGC | 5.09 | 3.26 | 0.555 | 2.5 | 0.661 | 3.35 | 2.01 | 2.37 | 0.32 | 1.41 | 1.59 | 2.61 | 0.787 | -0.107 | 1.85 | 1.68 | -0.342 | 2.44 | -0.00217 | 3.56 |
| CCTTACGGGTCACTCCATGTTATAGCATCGGAGT | 4.2 | 4.36 | -0.0151 | 2.66 | 0.251 | 4.37 | 3.24 | 3.49 | 0.894 | 2.33 | 2.24 | 3.12 | 0.606 | 0.266 | 2.26 | 2.73 | 0.163 | 3.26 | 0.537 | 3.59 |
| GATACAGGGTGAAGGCCAGAGTACGCGTATTGAT | -0.425 | -0.357 | -0.615 | -0.42 | -0.925 | 1.08 | 1.41 | 1.72 | 0.138 | 0.958 | 0.737 | 1.34 | -0.37 | -0.0968 | -0.218 | -0.324 | -0.0784 | -0.132 | -0.36 | 0.882 |
| ACTAGTTGGTCAGCTGAGGTCACACACAATTCGG | 4.25 | 3.46 | 1.96 | 3.8 | 0.66 | 3.89 | 1.97 | 2.31 | 0.854 | 1.58 | 1.96 | 3.06 | 0.93 | 1.21 | 2.63 | 5.47 | 2.09 | 4.69 | 2.64 | 3.79 |
| GATACAGGGTCAACTAGAGGCCAGAGTATGGAAA | 7.52 | 5.21 | 0.703 | 4.77 | 0.877 | 6.2 | 6.7 | 5.69 | 2.72 | 4.61 | 2.63 | 3.97 | 1.7 | 0.682 | 3.88 | 4.77 | 0.995 | 6.02 | 0.807 | 4.8 |
| CAAACTAGGTCACAGAGGACAAAGTCCGTGCGTA | 4.82 | 3.84 | 1.45 | 2.96 | 0.637 | 5.52 | 9.51 | 7.79 | 5.58 | 7.51 | 8.78 | 9.01 | 7.7 | 3.32 | 4.15 | 3.52 | 2.3 | 3.22 | 1.21 | 4.54 |
| CCCACTGGGCCATTCAGAGGTCATTGATCATATG | 2.54 | 4.33 | 5.65 | 3.72 | 0.313 | 3.79 | 2.37 | 3.28 | 0.826 | 2.27 | 3.42 | 4.55 | 0.045 | -0.746 | 1.93 | 4.67 | 2 | 4.2 | 0.72 | 2.96 |
| CCGACTGGGGCAACGGTTACCATACTCAGTACGA | -0.245 | -0.501 | -0.164 | -0.317 | -1.33 | 1.25 | 3.08 | 4.07 | 2.04 | 3.93 | 3.8 | 3.87 | -0.196 | -0.486 | 0.34 | -0.591 | -0.155 | -0.576 | -0.579 | 0.784 |
